Reference: PubChem BioAssay (NCI)
About 83,000 compounds went through this panel and 20% of them were active in at least one assay; those are over-represented in the sample as a whole.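 Activity criterion: percent growth below 10, measured after cells in 96-well plates were exposed to a single compound concentration for 48 hours.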 Activity calls are given as the source filed them.

Experiments:
Assay in all cases: NCI-60 one-dose screen, 48 h (100 = growth as untreated, 0 = no growth, -100 = all killed)
Details in all cases: 10 µM unless noted
HCT-15 colon = system: HCT-15 colon
HT29 colon = system: HT29 colon
SNB-75 CNS = system: SNB-75 CNS
SNB-19 CNS = system: SNB-19 CNS
U251 CNS = system: U251 CNS
PC-3 prostate = system: PC-3 prostate
SK-MEL-5 melanoma = system: SK-MEL-5 melanoma
UACC-62 melanoma = system: UACC-62 melanoma
LOX IMVI melanoma = system: LOX IMVI melanoma
SK-MEL-28 melanoma = system: SK-MEL-28 melanoma
SK-MEL-2 melanoma = system: SK-MEL-2 melanoma
EKVX NSCLC = system: EKVX NSCLC
SN12C renal = system: SN12C renal
UO-31 renal = system: UO-31 renal
TK-10 renal = system: TK-10 renal
ACHN renal = system: ACHN renal
CAKI-1 renal = system: CAKI-1 renal
A498 renal = system: A498 renal
CCRF-CEM leukemia = system: CCRF-CEM leukemia
MOLT-4 leukemia = system: MOLT-4 leukemia

Measured: growth

C#C[C@]1(O)CC[C@H]2[C@@H]3CC=C4c5sc(-c6cccc(C)c6)nc5CC[C@]4(C)[C@H]3CC[C@@]21C
inactive: HCT-15 colon 56.6% | HT29 colon 38.8% | SNB-75 CNS 13.8% | SNB-19 CNS 86.7% | U251 CNS 71.8% | PC-3 prostate 40.5% | SK-MEL-5 melanoma 82.5% | UACC-62 melanoma 77.3% | LOX IMVI melanoma 55% | SK-MEL-28 melanoma 55.9% | SK-MEL-2 melanoma 86.9% | EKVX NSCLC 68% | SN12C renal 71.3% | UO-31 renal 34.1% | TK-10 renal 110% | ACHN renal 63.7% | CAKI-1 renal 27.2% | A498 renal 94.9% | CCRF-CEM leukemia 49.6% | MOLT-4 leukemia 44.2%

O=C(Nc1ncc(Cc2ccccc2Cl)s1)c1ccc2c(c1)OCCO2
active: HT29 colon 6.05% | SNB-75 CNS 3.37% | SK-MEL-5 melanoma -25.1% | A498 renal -0.0402% | CCRF-CEM leukemia 6.45% | MOLT-4 leukemia 7.02%
inactive: HCT-15 colon 10.4% | SNB-19 CNS 36% | U251 CNS 14.7% | PC-3 prostate 23.4% | UACC-62 melanoma 27.9% | LOX IMVI melanoma 23.6% | SK-MEL-28 melanoma 76.3% | SK-MEL-2 melanoma 39.8% | EKVX NSCLC 33.8% | SN12C renal 30.2% | UO-31 renal 51.9% | TK-10 renal 46.2% | ACHN renal 37.3% | CAKI-1 renal 20%

Cn1ccnc1C(=O)/C=C/c1ccc(C(=O)Nc2c(F)c(F)c(F)c(F)c2F)cc1
inactive: SK-MEL-5 melanoma 53.1% | UACC-62 melanoma 29.3% | SK-MEL-28 melanoma 82.5% | SK-MEL-2 melanoma 96.2% | EKVX NSCLC 25% | TK-10 renal 20.4% | A498 renal 76.7%
active: HCT-15 colon -15.5% | HT29 colon 1.2% | SNB-75 CNS 7.64% | SNB-19 CNS 5.66% | U251 CNS -48.9% | PC-3 prostate 7.27% | LOX IMVI melanoma -83.5% | SN12C renal 6.49% | UO-31 renal -81.7% | ACHN renal -43% | CAKI-1 renal 8.22% | CCRF-CEM leukemia 2.63% | MOLT-4 leukemia 2.64%

N#C/C(Sc1nc2sc3c(c2c(=O)n1Cc1ccccc1)CCCC3)=C1/SC=C(c2ccc(Cl)cc2)N1c1ccccc1
inactive: HCT-15 colon 117% | HT29 colon 98.7% | SNB-75 CNS 71.2% | SNB-19 CNS 82.3% | U251 CNS 72.8% | PC-3 prostate 84.2% | SK-MEL-5 melanoma 95.9% | UACC-62 melanoma 90.3% | LOX IMVI melanoma 82.1% | SK-MEL-28 melanoma 109% | SK-MEL-2 melanoma 106% | EKVX NSCLC 106% | SN12C renal 98% | UO-31 renal 63.7% | TK-10 renal 107% | ACHN renal 92.7% | CAKI-1 renal 91.4% | A498 renal 120% | MOLT-4 leukemia 92.3%
active: CCRF-CEM leukemia 0.897%

CCCCCCCCNC(=O)[C@@H](N)CSCOC(C)=O
active: SNB-75 CNS -17.3%
inactive: HCT-15 colon 99.5% | HT29 colon 89.4% | SNB-19 CNS 90.8% | U251 CNS 102% | PC-3 prostate 75.9% | SK-MEL-5 melanoma 48.7% | UACC-62 melanoma 70% | LOX IMVI melanoma 44.4% | SK-MEL-28 melanoma 99.6% | SK-MEL-2 melanoma 89.1% | EKVX NSCLC 111% | SN12C renal 91.7% | UO-31 renal 94.9% | TK-10 renal 105% | ACHN renal 100% | CAKI-1 renal 107% | A498 renal 63% | CCRF-CEM leukemia 45.7% | MOLT-4 leukemia 90.4%

C=C1/C(=C\C=C2/CCC[C@]3(C)[C@@H]([C@H](C)CCCC(C)(C)O)CC[C@@H]23)C[C@@H](OC(=O)CBr)C[C@@H]1O
active: LOX IMVI melanoma -50.9% | UO-31 renal -100% | ACHN renal -29.7% | CAKI-1 renal -30.4% | CCRF-CEM leukemia -50.7% | MOLT-4 leukemia -52.6%
inactive: HCT-15 colon 54.6% | HT29 colon 39.2% | SNB-75 CNS 49.1% | SNB-19 CNS 94.6% | U251 CNS 70.6% | PC-3 prostate 40% | SK-MEL-5 melanoma 84.7% | UACC-62 melanoma 69% | SK-MEL-28 melanoma 93.6% | SK-MEL-2 melanoma 99.7% | EKVX NSCLC 52.4% | SN12C renal 85.2% | TK-10 renal 88.2% | A498 renal 86.2%

CCCCCCC/C=N/NC(=O)c1ccc(-n2cc(-c3ccccc3)nn2)cc1
inactive: HCT-15 colon 73.6% | HT29 colon 101% | SNB-75 CNS 86.3% | SNB-19 CNS 100% | U251 CNS 98.3% | PC-3 prostate 74.8% | SK-MEL-5 melanoma 94.9% | UACC-62 melanoma 61.9% | LOX IMVI melanoma 59.5% | SK-MEL-28 melanoma 98.3% | SK-MEL-2 melanoma 98.9% | EKVX NSCLC 90.5% | SN12C renal 93.4% | UO-31 renal 71% | TK-10 renal 110% | ACHN renal 79.1% | CAKI-1 renal 75.8% | A498 renal 90.1% | CCRF-CEM leukemia 86.3% | MOLT-4 leukemia 85.9%

O=C1C2C(c3cccs3)C=C(c3ccc(Cl)cc3)N2C(=S)N1c1ccccc1 (stereo not given)
inactive: HCT-15 colon 112% | HT29 colon 114% | SNB-75 CNS 97.9% | SNB-19 CNS 94.4% | U251 CNS 97.9% | PC-3 prostate 85.7% | SK-MEL-5 melanoma 97.8% | UACC-62 melanoma 88.8% | LOX IMVI melanoma 98% | SK-MEL-28 melanoma 105% | SK-MEL-2 melanoma 102% | EKVX NSCLC 109% | SN12C renal 95.8% | UO-31 renal 71.4% | TK-10 renal 116% | ACHN renal 95.5% | CAKI-1 renal 91.3% | A498 renal 88.6% | CCRF-CEM leukemia 98.3% | MOLT-4 leukemia 95.4%

Oc1cccc(-c2nc(-c3n[nH]c(=S)n3-c3ccccc3)cc3c2[nH]c2ccccc23)c1
inactive: HCT-15 colon 20.3% | SNB-19 CNS 24.2% | U251 CNS 14% | PC-3 prostate 30% | UACC-62 melanoma 32% | SK-MEL-28 melanoma 31.4% | EKVX NSCLC 50.3% | SN12C renal 44.9% | UO-31 renal 49.6% | TK-10 renal 47.9% | ACHN renal 53% | CAKI-1 renal 64.6% | CCRF-CEM leukemia 21.3% | MOLT-4 leukemia 26.2%
active: HT29 colon 6.61% | SNB-75 CNS -11.5% | SK-MEL-5 melanoma 9.76% | LOX IMVI melanoma 8.16% | SK-MEL-2 melanoma -9.51% | A498 renal -14.8%

COC(=O)CCc1c(/C=C2\N=C(c3ccc[nH]3)C=C2OC)[nH]c(C)c1C(=O)OCc1ccccc1
inactive: SNB-19 CNS 39.3% | SK-MEL-28 melanoma 16.8% | EKVX NSCLC 27.4% | SN12C renal 15.8% | TK-10 renal 18.4% | A498 renal 15.1% | MOLT-4 leukemia 16.9%
active: HCT-15 colon -1.22% | HT29 colon 9.15% | SNB-75 CNS -17.6% | U251 CNS 3.55% | PC-3 prostate 6.14% | SK-MEL-5 melanoma -52.4% | UACC-62 melanoma -29.2% | LOX IMVI melanoma -52.7% | SK-MEL-2 melanoma -27.8% | UO-31 renal -67.2% | ACHN renal 4.36% | CAKI-1 renal -3.87% | CCRF-CEM leukemia 1.47%

NC(=N\N=C/c1ccc(Cl)cc1Cl)/C(N)=N\N=C/c1ccc(Cl)cc1Cl
active: SNB-75 CNS 8.06% | A498 renal -2.93% | CCRF-CEM leukemia 3.15%
inactive: HCT-15 colon 82.9% | HT29 colon 52.5% | SNB-19 CNS 69.8% | U251 CNS 36.2% | PC-3 prostate 89.2% | SK-MEL-5 melanoma 108% | UACC-62 melanoma 94.9% | LOX IMVI melanoma 74% | SK-MEL-28 melanoma 110% | SK-MEL-2 melanoma 63.7% | EKVX NSCLC 77.3% | SN12C renal 67.7% | UO-31 renal 49.8% | TK-10 renal 29.7% | ACHN renal 17.4% | CAKI-1 renal 69.9% | MOLT-4 leukemia 96.6%

COc1cc(NC(=O)c2cncnc2Nc2ccc3c(ccn3Cc3cccc(F)c3)c2)cc(OC)c1
active: SNB-75 CNS 8.48%
inactive: HCT-15 colon 33.7% | HT29 colon 20% | SNB-19 CNS 74.7% | U251 CNS 41.1% | PC-3 prostate 43.5% | SK-MEL-5 melanoma 59.7% | UACC-62 melanoma 55% | LOX IMVI melanoma 40.3% | SK-MEL-28 melanoma 59.6% | SK-MEL-2 melanoma 66.7% | EKVX NSCLC 85.3% | SN12C renal 67.4% | UO-31 renal 37.9% | TK-10 renal 76.8% | ACHN renal 54% | CAKI-1 renal 34.8% | A498 renal 24.3% | CCRF-CEM leukemia 26.4% | MOLT-4 leukemia 19.8%

O=C(Nc1ccc(Cl)cc1)C1=NCCCCN1
inactive: HCT-15 colon 55.4% | HT29 colon 89.6% | SNB-75 CNS 95.6% | SNB-19 CNS 101% | U251 CNS 90.9% | PC-3 prostate 73% | SK-MEL-5 melanoma 93.6% | UACC-62 melanoma 45.1% | LOX IMVI melanoma 30.5% | SK-MEL-28 melanoma 111% | SK-MEL-2 melanoma 97.7% | EKVX NSCLC 80% | SN12C renal 94.5% | UO-31 renal 55.4% | TK-10 renal 90% | ACHN renal 59.1% | CAKI-1 renal 53.8% | A498 renal 98.6% | CCRF-CEM leukemia 89.2% | MOLT-4 leukemia 95.4%

O=C(O)CCCN1C(=O)CSC1=S
inactive: HCT-15 colon 94.3% | HT29 colon 108% | SNB-75 CNS 85.6% | SNB-19 CNS 102% | U251 CNS 108% | PC-3 prostate 95.3% | SK-MEL-5 melanoma 101% | UACC-62 melanoma 96.2% | LOX IMVI melanoma 94.7% | SK-MEL-28 melanoma 105% | SK-MEL-2 melanoma 104% | EKVX NSCLC 103% | SN12C renal 94.9% | UO-31 renal 87.9% | TK-10 renal 131% | ACHN renal 108% | CAKI-1 renal 104% | A498 renal 105% | CCRF-CEM leukemia 99.6% | MOLT-4 leukemia 98.4%
